Measured values published in the supplement of paper PMC8975748.
Where a name gives a salt, the structure may show the parent alone.

tested on: Saccharomyces cerevisiae BY4741 SeMeCo community; assay: z-score of subpopulation abundance vs DMSO median, subpopulation auxotrophic for H; higher = larger share of this subpopulation than in DMSO controls; settings: 10 µM; 24 h; SM minimal medium; subpopulation (auxotrophy): H
Procedure, shortened: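 A Saccharomyces cerevisiae BY4741 community carried four plasmids, each restoring one auxotrophy and encoding a distinct fluorescent protein. It was pre-grown overnight to OD600 1.0, diluted to 0.3, and 70 µl was added to 384-well plates acoustically predosed with library drugs (10 µM final), then grown 24 h in minimal SM medium. Cells were paraformaldehyde-fixed and imaged by automated confocal microscopy, with single-auxotroph fluorescent strains setting thresholds and autofluorescence correction. Each subpopulation's abundance was scored as a z-score against the vehicle-well median.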

Row | Structure (SMILES) | z-score of subpopulation abundance
1 | OCc1ccccc1O[C@@H]1O[C@H](CO)[C@@H](O)[C@H](O)[C@H]1O [Salicin] | -0.5
2 | COc1cc2c(cc1OC)[C@@H]1Cc3ccc(OC)c(OC)c3CN1CC2 [Rotundine] | 0.05
3 | C[C@H](NCc1ccc(OCc2cccc(F)c2)cc1)C(N)=O [Safinamide] | -0.07
4 | CC1(C)S[C@@H]2[C@H](NC(=O)COc3ccccc3)C(=O)N2[C@H]1C(=O)O [Penicillin V potassium salt] | -1.14
5 | CC[C@H]1OC(=O)C[C@@H](O)[C@H](C)[C@@H](O[C@@H]2O[C@H](C)[C@@H](O[C@H]3C[C@@](C)(O)[C@@H](O)[C@H](C)O3)[C@H](N(C)C)[C@H]2O)[C@@H](CC=O)C[C@@H](C)C(=O)/C=C/C(C)=C/[C@@H]1CO[C@@H]1O[C@H](C)[C@@H](O)[C@@H](OC)[C@H]1OC [Tylosin] | 2.22
6 | C[N+]1(C)[C@@H]2C[C@@H](OC(=O)C(O)(c3cccs3)c3cccs3)C[C@H]1[C@@H]1O[C@@H]12 [Tiotropium Bromide hydrate] | -0.8
7 | CCC(=O)NS(=O)(=O)c1ccc(-c2c(-c3ccccc3)noc2C)cc1 [Parecoxib Sodium] | 0.01
8 | Cc1cccc(C)c1NC(=O)C1CCCCN1C (stereo not drawn) [Mepivacaine] | -1.62
9 | CC1=C(CC(=O)O)c2cc(F)ccc2/C1=C\c1ccc([S+](C)[O-])cc1 (stereo not drawn) [Sulindac] | 0.69
10 | C#C[C@]1(O)CC[C@H]2[C@@H]3CCC4=CCCC[C@@H]4[C@H]3CC[C@@]21C [Lynestrenol] | 0.16
11 | CN(C)CCCN1c2ccccc2Sc2ccc(Cl)cc21 [Chlorpromazine HCl] | -0.33
12 | NC(=O)N1c2ccccc2C=Cc2ccccc21 [Carbamazepine] | -0.43
13 | CC(=O)OCC(CCn1cnc2cnc(N)nc21)COC(C)=O [Famciclovir] | 0.1
14 | N[C@@H](CCC(=O)O)C(=O)O [(S)-Glutamic acid] | 0.17
15 | c1cnc2cc3c(cc2n1)[C@@H]1CNC[C@H]3C1 [Varenicline Tartrate] | 0.28
16 | NC[C@@H]1O[C@H](O[C@H]2[C@@H](O)[C@H](O[C@@H]3[C@@H](O)[C@H](N)C[C@H](N)[C@H]3O[C@H]3O[C@H](CN)[C@@H](O)[C@H](O)[C@H]3N)O[C@@H]2CO)[C@H](N)[C@@H](O)[C@@H]1O [Neomycin sulfate] | 0.56
17 | C#CCC(Cc1cnc2nc(N)nc(N)c2n1)c1ccc(C(=O)N[C@@H](CCC(=O)O)C(=O)O)cc1 (stereo partly drawn) [Pralatrexate] | 3.97

Row | Structure (SMILES) | z-score of subpopulation abundance
18 | CCCCCCCCCCCCCCCC[N+](C)(C)C [Cetrimonium Bromide (CTAB)] | 9.21
19 | C#C[C@]1(O)CC[C@H]2[C@@H]3CCC4=CCCC[C@@H]4[C@H]3C(=C)C[C@@]21CC [Desogestrel] | 0.78
20 | C=CC[N+]1([C@H]2C[C@H]3[C@@H]4CC[C@H]5C[C@H](O)[C@@H](N6CCOCC6)C[C@]5(C)[C@H]4CC[C@]3(C)[C@H]2OC(C)=O)CCCC1 [Rocuronium Bromide] | -0.21
21 | N#CC(c1ccc(Cl)cc1)c1c(Cl)cc(-n2ncc(=O)[nH]c2=O)cc1Cl (stereo not drawn) [Diclazuril] | -0.16
22 | COCCCN1CCC(NC(=O)c2cc(Cl)c(N)c3c2OCC3)CC1 [Prucalopride] | -0.52
23 | CN(C/C=C/C#CC(C)(C)C)Cc1cccc2ccccc12 [Terbinafine HCl] | -0.56
24 | CC/C(=C(\c1ccccc1)c1ccc(OCCN(C)C)cc1)c1ccccc1 [Tamoxifen] | 1.57
25 | COC(=O)C1=C(C)NC(C)=C(C(=O)OCCN2CCN(C(c3ccccc3)c3ccccc3)CC2)C1c1cccc([N+](=O)[O-])c1 (stereo not drawn) [Manidipine 2HCl] | 1.78
26 | CCC(C)(Oc1ccc(C2(c3ccc(OC(C)(CC)C(=O)O)cc3)CCCCC2)cc1)C(=O)O (stereo not drawn) [Clinofibrate] | 1.7
27 | CCC(=O)Oc1ccc2c(c1)CCC1C2CCC2(C)C(OC(=O)CC)CCC12 (stereo not drawn) [Estradiol dipropionate(17-Beta-Estradiol-3,17-Dipropionate)] | -1.21
28 | O=C(O)C[C@H](O)C[C@H](O)/C=C/c1c(C2CC2)nc2ccccc2c1-c1ccc(F)cc1 [Pitavastatin Calcium] | 1.86
29 | CN(C)CCN1C(=O)c2cccc3cc(N)cc(c23)C1=O [Amonafide] | 0.02
30 | c1ccc(-c2ccc(C(c3ccccc3)n3ccnc3)cc2)cc1 (stereo not drawn) [Bifonazole] | 1.08
31 | CO/N=C(\C(=O)N[C@@H]1C(=O)N2C(C(=O)O)=C(Cn3ccc(=N)n3CCO)CS[C@H]12)c1csc(N)n1 [Cefoselis Sulfate] | -1.31
32 | OC(CCN1CCCCC1)(c1ccccc1)C1CCCCC1 (stereo not drawn) [Trihexyphenidyl hydrochloride] | -0.13
33 | C[C@H](NCc1ccc(OCc2cccc(F)c2)cc1)C(N)=O [Safinamide Mesylate] | 0.45
